Assay [1] deals with Ubiquitin carboxyl-terminal hydrolase 1 (Homo sapiens) (UniProt O94782). The assay is described as follows: Inhibitors of USP1/UAF1: Pilot qHTS (AID 504865).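 For activity change, negative = inhibition: rhodamine fluorescence freed from ubiquitin-rhodamine substrate followed over time; top concentration of the series differs between compounds; % is set by controls: 0 for no effect and ±100 for the full control effect.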 Note: nearly all actives have a fitted effect of over 35% in size. Note: potency is the fitted concentration of half-maximal effect. In short, it runs like this: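 Kinetic fluorescence assay: 1nM USP1/UAF1, 15 min compound preincubation, then 150nM Ub-Rho; 480/540 nm.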
Sequence of Ubiquitin carboxyl-terminal hydrolase 1 (Homo sapiens) (O94782 whole entry, looked up): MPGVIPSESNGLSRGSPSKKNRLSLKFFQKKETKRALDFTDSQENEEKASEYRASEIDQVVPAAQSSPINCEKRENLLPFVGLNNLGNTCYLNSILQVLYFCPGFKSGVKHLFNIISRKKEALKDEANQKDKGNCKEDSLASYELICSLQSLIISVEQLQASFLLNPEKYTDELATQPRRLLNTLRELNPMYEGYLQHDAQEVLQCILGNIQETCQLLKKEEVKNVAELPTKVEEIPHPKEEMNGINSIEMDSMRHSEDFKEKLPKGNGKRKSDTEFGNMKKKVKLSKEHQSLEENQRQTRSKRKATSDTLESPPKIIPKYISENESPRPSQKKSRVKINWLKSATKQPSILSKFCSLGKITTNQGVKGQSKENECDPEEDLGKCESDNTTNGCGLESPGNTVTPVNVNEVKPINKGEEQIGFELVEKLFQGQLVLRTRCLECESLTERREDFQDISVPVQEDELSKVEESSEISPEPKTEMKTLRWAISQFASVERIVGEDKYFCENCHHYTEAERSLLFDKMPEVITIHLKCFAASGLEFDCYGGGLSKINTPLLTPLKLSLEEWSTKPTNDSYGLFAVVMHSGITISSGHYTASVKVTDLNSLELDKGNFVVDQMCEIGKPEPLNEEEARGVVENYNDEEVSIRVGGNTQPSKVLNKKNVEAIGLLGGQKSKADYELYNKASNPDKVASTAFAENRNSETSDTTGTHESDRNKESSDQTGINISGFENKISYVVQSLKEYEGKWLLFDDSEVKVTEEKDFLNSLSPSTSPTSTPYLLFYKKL
Background: In qHTS, concentration-response curves come from the screen itself.

The test system of assay [2] is AA1029. The assay is described as follows: qHTS profiling for inhibitors of Plasmodium falciparum proliferation (AID 504749). Note: nearly all actives have a fitted effect of over 60% in size. Note: potency is the fitted concentration of half-maximal effect. Conditions: P. falciparum in erythrocytes, SYBR Green DNA, 72 h; series mostly up to 28.7 µM. In short, it runs like this:
(§1)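 P. falciparum-infected erythrocytes (0.3% parasitemia, 2.5% hematocrit final) were exposed to compounds for 72 h at 37 C in 5% CO2, then lysed with SYBR Green buffer overnight at room temperature; parasite DNA fluorescence was normalized to artemisinin and DMSO controls.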

Assay [3] has as its system ATS189. Described as above. Conditions: P. falciparum in erythrocytes, SYBR Green DNA, 72 h; series mostly up to 28.7 µM. In short, it runs like this:
as §1

Assay [4] concerns ATS95. The assay is described as above. As to conditions: P. falciparum in erythrocytes, SYBR Green DNA, 72 h; series mostly up to 28.7 µM. In short, it runs like this:
as §1

Assay [5] relates to CP211. Described as above. Conditions: P. falciparum in erythrocytes, SYBR Green DNA, 72 h; series mostly up to 28.7 µM. In short, it runs like this:
as §1

In assay [6] the test system is CP215. The description is as above. As to conditions: P. falciparum in erythrocytes, SYBR Green DNA, 72 h; series mostly up to 28.7 µM. In short, it runs like this: as §1
For assay [7], the system named is CP238. The description is as above. As to conditions: P. falciparum in erythrocytes, SYBR Green DNA, 72 h; series mostly up to 28.7 µM. In short, it runs like this:
as §1

The subject of assay [8] is CP266. The assay is described as above. Conditions: P. falciparum in erythrocytes, SYBR Green DNA, 72 h; series mostly up to 28.7 µM. In short, it runs like this: as §1
Assay [9] deals with CP286. Described as above. Conditions: P. falciparum in erythrocytes, SYBR Green DNA, 72 h; series mostly up to 28.7 µM. In short, it runs like this:
as §1

Assay [10] relates to CP315. The description is as above. As to conditions: P. falciparum in erythrocytes, SYBR Green DNA, 72 h; series mostly up to 28.7 µM. In short, it runs like this:
as §1

Assay [11] deals with CP335. The description is as above. Conditions: P. falciparum in erythrocytes, SYBR Green DNA, 72 h; series mostly up to 28.7 µM. In short, it runs like this: as §1
In assay [12] the test system is DIV17. Described as above. Conditions: P. falciparum in erythrocytes, SYBR Green DNA, 72 h; series mostly up to 28.7 µM. In short, it runs like this: as §1
The test system of assay [13] is DIV30. The assay is described as above. As to conditions: P. falciparum in erythrocytes, SYBR Green DNA, 72 h; series mostly up to 28.7 µM. In short, it runs like this:
as §1

The subject of assay [14] is PC15. Described as above. As to conditions: P. falciparum in erythrocytes, SYBR Green DNA, 72 h; series mostly up to 28.7 µM. In short, it runs like this:
as §1

The subject of assay [15] is W2. The description is as above. Conditions: P. falciparum in erythrocytes, SYBR Green DNA, 72 h; series mostly up to 28.7 µM. In short, it runs like this: as §1
The target in assay [16] is Glucocorticoid receptor (Homo sapiens) (UniProt P04150). Nature of the assay: qHTS assay for small molecule agonists of glucocorticoid receptor signaling (AID 588532; active = well fitted curve in the direction sought with a large enough effect in the signal ratio, with a control signal flat; the % refers to the signal ratio;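 note: 100% = dexamethasone at 0.1 µM and 0% = DMSO only wells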). Conditions: HeLa MMTV-bla, beta-lactamase ratio, agonist, 18 h; stronger effect = higher value; percent of dexamethasone control, DMSO zero. In short, it runs like this: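 Stimulation of a glucocorticoid response element-driven beta-lactamase gene was measured in HeLa cells. Responses were scaled between DMSO basal and 0.1 uM dexamethasone, then fitted for half-maximal stimulation.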
Sequence of Glucocorticoid receptor (Homo sapiens) (P04150 whole entry, looked up): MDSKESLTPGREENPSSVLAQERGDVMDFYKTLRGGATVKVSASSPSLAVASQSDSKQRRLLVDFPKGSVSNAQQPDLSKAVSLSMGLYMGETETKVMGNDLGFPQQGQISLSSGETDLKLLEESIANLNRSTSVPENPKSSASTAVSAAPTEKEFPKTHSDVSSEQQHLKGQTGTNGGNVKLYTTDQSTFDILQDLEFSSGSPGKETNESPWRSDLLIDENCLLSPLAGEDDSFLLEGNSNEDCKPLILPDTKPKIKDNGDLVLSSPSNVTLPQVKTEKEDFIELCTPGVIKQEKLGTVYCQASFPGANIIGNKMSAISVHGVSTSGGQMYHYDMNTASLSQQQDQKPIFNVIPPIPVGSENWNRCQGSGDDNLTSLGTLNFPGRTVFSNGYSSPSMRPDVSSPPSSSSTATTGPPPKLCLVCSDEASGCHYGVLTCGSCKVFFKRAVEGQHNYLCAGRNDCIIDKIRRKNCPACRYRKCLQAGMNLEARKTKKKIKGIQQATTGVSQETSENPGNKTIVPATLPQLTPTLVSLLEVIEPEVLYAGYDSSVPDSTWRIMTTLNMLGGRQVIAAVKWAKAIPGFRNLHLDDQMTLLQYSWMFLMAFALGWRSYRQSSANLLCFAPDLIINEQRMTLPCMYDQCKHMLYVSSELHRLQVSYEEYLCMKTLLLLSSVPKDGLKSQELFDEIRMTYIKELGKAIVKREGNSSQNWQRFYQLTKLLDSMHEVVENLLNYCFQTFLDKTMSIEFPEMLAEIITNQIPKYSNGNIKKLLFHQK

Assay [17] addresses Nuclear receptor subfamily 1 group I member 2 (Rattus norvegicus) (UniProt Q9R1A7). The assay is described as follows: qHTS assay for small molecule activators of the rat pregnane X receptor (rPXR) signaling pathway (AID 651751; call rule not given here; note: 0% is about no effect). As to conditions: rPXR reporter cells, luciferase (One-Glo), 24 h.
In assay [18] the target is Mitogen-activated protein kinase 10 (Mus musculus) (UniProt Q61831). Nature of the assay: JNK3 AlphaScreen Assay (AID 530; active = well fitted curve in either direction with a large enough effect, not every such curve was filed as active;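 note: kinase came from lysate of stimulated human HepG2 cells; signal reports phosphorylation of biotinylated GST-cJun 1-79 at Ser73 with 10 µM ATP; % is set by controls: 0 for no effect and ±100 for the full control effect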). In short, it runs like this:
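JNK3 came from HepG2 lysates pre-activated with IL-1beta and TNF-alpha and phosphorylated biotinylated GST-cJun (1-79) at 10 uM ATP, pH 7.6, room temperature. Compounds were titrated. AlphaScreen signal used anti-phospho-cJun (Ser73) antibody.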

A short description of assay [19]: qHTS assay for small molecule agonists of retinoid X receptor alpha signaling (AID 588544; calls by dose curve;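 for activation: 0% = DMSO basal wells and 100% = reference agonist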). As to conditions: HEK293T RXRa-UAS-bla, beta-lactamase reporter, 18 h; 530 nm emission.
The target of assay [20] is Retinoic acid receptor RXR-alpha (Homo sapiens) (UniProt P19793). The description is as above.
Sequence of Retinoic acid receptor RXR-alpha (Homo sapiens) (P19793 whole entry, looked up): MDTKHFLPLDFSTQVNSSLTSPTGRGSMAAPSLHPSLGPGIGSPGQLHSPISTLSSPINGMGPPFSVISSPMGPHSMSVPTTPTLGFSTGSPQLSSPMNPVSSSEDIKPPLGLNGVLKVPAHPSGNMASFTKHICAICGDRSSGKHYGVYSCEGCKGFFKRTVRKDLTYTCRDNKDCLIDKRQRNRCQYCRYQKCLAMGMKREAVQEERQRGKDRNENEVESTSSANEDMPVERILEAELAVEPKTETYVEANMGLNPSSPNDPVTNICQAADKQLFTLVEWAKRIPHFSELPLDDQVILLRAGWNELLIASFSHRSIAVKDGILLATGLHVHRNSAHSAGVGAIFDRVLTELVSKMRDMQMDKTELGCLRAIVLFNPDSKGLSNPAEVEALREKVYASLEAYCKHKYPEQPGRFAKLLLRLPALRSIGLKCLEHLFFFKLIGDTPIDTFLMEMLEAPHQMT

Values joined by “and” are separate entries in the source; they are usually repeats but may differ in a detail not shown here. Equal values may be shown once. Results filed as inconclusive are left out. Active and inactive are the calls of the source. Unless noted, calls come from the whole dose curve; as a rule, active = well fitted inhibition curve with a large enough effect; inconclusive = small, poorly fitted or top-dose-only effect; inactive = flat fitted curve, though single readings scatter.

Sequence of Nuclear receptor subfamily 1 group I member 2 (Rattus norvegicus) (Q9R1A7 whole entry, looked up): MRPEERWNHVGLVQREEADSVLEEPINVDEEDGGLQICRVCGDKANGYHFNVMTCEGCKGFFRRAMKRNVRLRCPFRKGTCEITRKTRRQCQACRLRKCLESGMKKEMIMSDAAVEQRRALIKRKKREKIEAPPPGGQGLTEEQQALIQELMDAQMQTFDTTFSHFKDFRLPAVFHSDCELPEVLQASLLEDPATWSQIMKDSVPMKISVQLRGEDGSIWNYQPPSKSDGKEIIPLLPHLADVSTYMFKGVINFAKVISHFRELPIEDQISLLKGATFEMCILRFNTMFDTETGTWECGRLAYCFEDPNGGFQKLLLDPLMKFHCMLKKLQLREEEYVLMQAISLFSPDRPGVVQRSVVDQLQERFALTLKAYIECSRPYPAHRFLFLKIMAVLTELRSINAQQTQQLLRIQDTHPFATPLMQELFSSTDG

Consider `CCN1/C(=C/C=C/C=C/c2sc3ccccc3[n+]2CC)Sc2ccccc21`, for which the Potency is 22.4 µM (active) in assay [1]; 3.98 µM (active) in [2]; 4.47 µM (active) in assay [3]; 5.01 µM (active) in assay [4]; 6.01 µM (active) in assay [5]; 6.75 µM (active) in [6]. Further, the Potency was 3.16 µM (active) in assay [7]; 9.53 µM (active) in assay [8]; 0.708 µM (active) in [9]; 12 µM (active) in [10]; 1.07 µM (active) in assay [11]; 9.53 µM (active) in assay [12]. The Potency is 12 µM (active) in assay [13], 4.47 µM (active) in assay [14] and 1.51 µM (active) in assay [15].

For the molecule `O=NCc1ccc([N+](=O)[O-])o1`, the Potency entry in assay [1], in assay [2], in assay [3], in assay [4], in assay [5] and in assay [7] was “inactive” in each case. For the same molecule, the Potency result in assay [8], in [9], in assay [10], in [11] and in assay [14] was “inactive” in each case. In assay [15], the Potency is 6.01 µM (active).

Turning to `Cc1cccc(O)c1`, in assay [16], the activation is 1.46% (inactive) and -4.97% (inactive). Besides, in assay [17], the max response is -3.23% (inactive) and 0.598% (inactive).

Take `O[C@@H]([C@H](O)[C@@H](O)CBr)[C@@H](O)CBr`: in assay [18], the Potency result was “inactive”. For the same molecule, the max response in [19] was -11.8%; in assay [17], 0.919% (inactive). Further, in [20], the molecule was called inactive.

On to `CCC(=O)O[C@@H](OP(=O)(CCCCc1ccccc1)CC(=O)N1C[C@H](C2CCCCC2)C[C@H]1C(=O)O)C(C)C` (some centres not stated), for which the Potency result in assay [1], in assay [2], in [3], in assay [4], in [5] and in assay [6] was “inactive” throughout. Further, the Potency result in assay [7], in assay [8], in assay [9], in [10], in [11] and in assay [12] was “inactive” each time. Moreover, the Potency entry in assay [13] and in [14] was “inactive” throughout.

For the molecule `Cc1cc(CC(C)CC(C)(C)C)n(O)c(=O)c1` (configuration not stated), the Potency is 3.16 µM (active) in assay [2]; 3.16 µM (active) in assay [3]; 3.16 µM (active) in assay [4]; 3.38 µM (active) in [5]; 2.13 µM (active) in assay [6]; 2.51 µM (active) in [7]. Further, the Potency in [8] is 3.79 µM (active); in [9], 2.82 µM (active); in assay [10], 3.38 µM (active); in assay [11], 1.69 µM (active); in [12], 1.51 µM (active); in assay [13], 3.79 µM (active). The Potency in [14] was 5.01 µM (active); in [15], 2.13 µM (active).

With `CN1CC[C@H](CN2c3ccccc3Sc3ccccc32)C1`, the activity change, negative = inhibition in [18] was 0.762% [at 11.4 µM] (inactive). Besides, the Potency result in assay [1], in assay [8] and in assay [10] was “inactive” in each case. Also, the Potency is 5.01 µM (active) in assay [2]; 11.2 µM (active) in assay [3]; 12.6 µM (active) in assay [4]; 8.91 µM (active) in assay [7]; 12.6 µM (active) in assay [9]; 5.36 µM (active) in assay [12]. Moreover, the Potency in assay [13] was 13.5 µM (active); in assay [14], 11.2 µM (active); in assay [15] it was 1.9 µM (active).

In the case of `CCCCOCCO`, the Potency result in [18] was “inactive”. The activation in assay [16] was -3.83% (inactive) and -1.18% (inactive). In assay [19], the max response was -6.03% and -11.6% and -17.6%. Further, in assay [20], the molecule was classed as inactive.

For `Cc1c(N=C=O)cccc1N=C=O`, the Potency entry in [18] was “inactive”. Besides, the activation in assay [16] was -8.06% (inactive) and -0.129% (inactive). In addition, the max response in assay [19] is -9.85% and -4.8%; in assay [17] it was -1.26% (inactive) and -0.744% (inactive). For the same molecule, the outcome in [20] was inactive.

In the case of `COC(=O)c1ccc(C=O)cc1`, the Potency result in assay [18] is “inactive”. Besides, the activation in assay [16] is 8.1% (inactive) and -8.49% (inactive). The max response is 2.75% and 4.18% in assay [19]; -0.798% (inactive) and -1.94% (inactive) in assay [17]. In addition, the molecule was called inactive in assay [20].

In the case of `C1OCOCO1`, the Potency entry in assay [1], in assay [2], in [3], in assay [4], in assay [5] and in assay [6] was “inactive” throughout. Further, the Potency result in assay [7], in assay [8], in assay [9], in assay [10], in assay [11] and in [12] was “inactive” throughout. For the same molecule, the Potency entry in [13], in assay [14] and in assay [15] was “inactive” in each case. In [16], the activation was 3.41% (inactive). Moreover, the figures for the max response in assay [19] and in assay [17] were -5.21% and -2.23% (inactive), respectively. For the same molecule, in assay [20], the molecule was called inactive.

These data come from PubChem BioAssay (NCATS).
